# Reference: PMC5540273 (PLoS ONE, 2017)
# Values joined by “and” are separate entries in the source; they are usually repeats but may differ in a detail not shown here. Equal entries are not always repeated. Where two headings read alike, the source gives them in different places.
# Tests used:
# EPHA3 = settings: concentration: 1 μM, replicates: in singlicate, n = 1
# EPHA4 = settings: concentration: 1 μM, replicates: in singlicate, n = 1
# EPHA5 = settings: concentration: 1 μM, replicates: in singlicate; n = 1
# EPHA6 = settings: n = 1
# EPHA7 = settings: concentration: 1 μM, replicates: in singlicate, n = 1
# EPHA8 = settings: concentration: 1 μM, replicates: in singlicate, n = 1
# EPHB1 = settings: concentration: 1 μM, replicates: in singlicate, n = 1
# EPHB2 = settings: concentration: 1 μM, replicates: in singlicate; n = 1
# EPHB3 = settings: concentration: 1 μM, replicates: in singlicate, n = 1
# EPHB4 = settings: concentration: 1 μM, replicates: in singlicate, n = 1
# EPHB6 = settings: concentration: 1 μM, replicates: in singlicate, n = 1
# ERBB2 = settings: concentration: 1 μM, replicates: in singlicate, n = 1
# ERBB3 = settings: concentration: 1 μM, replicates: in singlicate, n = 1
# ERBB4 = settings: concentration: 1 μM, replicates: in singlicate, n = 1
# ERK1 = tested on: T1, ERK1; settings: concentration: 1 μM, replicates: in singlicate, n = 1
# T1 construct: gene MAPK3
# ERK2 = tested on: T2, ERK2; settings: concentration: 1 μM, replicates: in singlicate; n = 1
# T2 construct: gene MAPK1
# ERK3 = tested on: T3, ERK3; settings: concentration: 1 μM, replicates: in singlicate, n = 1
# T3 construct: gene MAPK6
# ERK4 = tested on: T4, ERK4; settings: concentration: 1 μM, replicates: in singlicate, n = 1
# T4 construct: gene MAPK4
# ERK5 = tested on: T5, ERK5; settings: concentration: 1 μM, replicates: in singlicate; n = 1
# T5 construct: gene MAPK7
# ERK8 = tested on: T6, ERK8; settings: concentration: 1 μM, replicates: in singlicate, n = 1
# T6 construct: gene MAPK15
# [1] = concentration: 1 μM, replicates: in singlicate
# 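Also: KINOMEscan kinase panel screen.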
smiles,measurement,setting,value
Cc1ccc(NC(=O)c2ccnc(N3CCN(C)CC3)c2)cc1-c1ccc(C(=O)NCC2CC2)cc1 [GW775604],%Inh,EPHA3,0%
same,%Inh,EPHA4,7%
same,%Inh,EPHA5,0%
same,%Inh,EPHA6; [1],4%
same,%Inh,EPHA7,0%
same,%Inh,EPHA8,18%
same,%Inh,EPHB1,0%
same,%Inh,EPHB2,0%
same,%Inh,EPHB3,7%
same,%Inh,EPHB4,0%
same,%Inh,EPHB6,0%
same,%Inh,ERBB2,0%
same,%Inh,ERBB3,0%
same,%Inh,ERBB4,0%
same,%Inh,ERK1,0%
same,%Inh,ERK2,0%
same,%Inh,ERK3,0%
same,%Inh,ERK4,0%
same,%Inh,ERK5,0%
same,%Inh,ERK8,0%
c1ccc(-c2n[nH]cc2-c2ccnc3ccccc23)nc1 [GW271431],%Inh,EPHA3,14%
same,%Inh,EPHA4,2%
same,%Inh,EPHA5,0%
same,%Inh,EPHA6; [1],1%
same,%Inh,EPHA7,6%
same,%Inh,EPHA8,9%
same,%Inh,EPHB1,32%
same,%Inh,EPHB2,0%
same,%Inh,EPHB3,7%
same,%Inh,EPHB4,11%
same,%Inh,EPHB6,10%
same,%Inh,ERBB2,9%
same,%Inh,ERBB3,0%
same,%Inh,ERBB4,25%
same,%Inh,ERK1,0%
same,%Inh,ERK2,6%
same,%Inh,ERK3,10%
same,%Inh,ERK4,11%
same,%Inh,ERK5,0%
same,%Inh,ERK8,0%
O=C(NCCNc1ccnc(Nc2ccc(F)cc2)n1)c1cc2ccccc2s1 [GSK1379874],%Inh,EPHA3,0%
same,%Inh,EPHA4,0%
same,%Inh,EPHA5,0%
same,%Inh,EPHA6; [1],0%
same,%Inh,EPHA7,6%
same,%Inh,EPHA8,18%
same,%Inh,EPHB1,0%
same,%Inh,EPHB2,0%
same,%Inh,EPHB3,12%
same,%Inh,EPHB4,0%
same,%Inh,EPHB6,11%
same,%Inh,ERBB2,1%
same,%Inh,ERBB3,0%
same,%Inh,ERBB4,51%
same,%Inh,ERK1,0%
same,%Inh,ERK2,0%
same,%Inh,ERK3,0%
same,%Inh,ERK4,3%
same,%Inh,ERK5,0%
same,%Inh,ERK8,0%
O=c1cc(N2CCOCC2)nc2n(Cc3cccc(Cl)c3Cl)c(C3CC3)nn12 [GSK2358994],%Inh,EPHA3,0%
same,%Inh,EPHA4,11%
same,%Inh,EPHA5,6%
same,%Inh,EPHA6; 1 µM,0%
same,%Inh,EPHA7,0%
same,%Inh,EPHA8,9%
same,%Inh,EPHB1,0%
same,%Inh,EPHB2,0%
same,%Inh,EPHB3,7%
same,%Inh,EPHB4,3%
same,%Inh,EPHB6,33%
same,%Inh,ERBB2,0%
same,%Inh,ERBB3,9%
same,%Inh,ERBB4,0%
same,%Inh,ERK1,0%
same,%Inh,ERK2,11%
same,%Inh,ERK3,0%
same,%Inh,ERK4,0%
same,%Inh,ERK5,0%
same,%Inh,ERK8,13%
COc1cc2ncn(-c3cc(OCc4sccc4Cl)c(C(N)=O)s3)c2cc1OC [GSK448459],%Inh,EPHA3,0%
same,%Inh,EPHA4,0%
same,%Inh,EPHA5,0%
same,%Inh,EPHA6; [1],2%
same,%Inh,EPHA7,0%
same,%Inh,EPHA8,11%
same,%Inh,EPHB1,3%
same,%Inh,EPHB2,9%
same,%Inh,EPHB3,6%
same,%Inh,EPHB4,0%
same,%Inh,EPHB6,28%
same,%Inh,ERBB2,44%
same,%Inh,ERBB3,0%
same,%Inh,ERBB4,31%
same,%Inh,ERK1,0%
same,%Inh,ERK2,0%
same,%Inh,ERK3,8%
same,%Inh,ERK4,0%
same,%Inh,ERK5,0%
same,%Inh,ERK8,20%
O=C(NOCC1CC1)c1ccc(F)c(F)c1Nc1ccc(I)cc1Cl,%Inh,EPHA3,0%
same,%Inh,EPHA4,0%
same,%Inh,EPHA5,1%
same,%Inh,EPHA6; [1],0%
same,%Inh,EPHA7,0%
same,%Inh,EPHA8,0%
same,%Inh,EPHB1,0%
same,%Inh,EPHB2,0%
same,%Inh,EPHB3,0%
same,%Inh,EPHB4,0%
same,%Inh,EPHB6,0%
same,%Inh,ERBB2,0%
same,%Inh,ERBB3,0%
same,%Inh,ERBB4,0%
same,%Inh,ERK1,0%
same,%Inh,ERK2,8%
same,%Inh,ERK3,0%
same,%Inh,ERK4,17%
same,%Inh,ERK5,0%
same,%Inh,ERK8,8%
Cc1ccc(C(=O)NCC(N)=O)cc1-n1c(C)cc(OCc2ccc(F)cc2F)c(Br)c1=O,%Inh,EPHA3,0%
same,%Inh,EPHA4,12%
same,%Inh,EPHA5,0%
same,%Inh,EPHA6; [1],27%
same,%Inh,EPHA7,18%
same,%Inh,EPHA8,15%
same,%Inh,EPHB1,20%
same,%Inh,EPHB2,19%
same,%Inh,EPHB3,25%
same,%Inh,EPHB4,27%
same,%Inh,EPHB6,6%
same,%Inh,ERBB2,36%
same,%Inh,ERBB3,0%
same,%Inh,ERBB4,0%
same,%Inh,ERK1,6%
same,%Inh,ERK2,0%
same,%Inh,ERK3,0%
same,%Inh,ERK4,0%
same,%Inh,ERK5,13%
same,%Inh,ERK8,13%
NCCNS(=O)(=O)c1ccc(-c2ccnc3[nH]ccc23)cc1 [GSK977617],%Inh,EPHA3; 1 µM,52% and 31%
same,%Inh,EPHA4; 1 µM,6% and 0%
same,%Inh,EPHA5,0%
same,%Inh,"EPHA6; concentration: 1 μM, replicates: in singlicate, 1 µM",5% and 0%
same,%Inh,EPHA7; 1 µM,16% and 15%
same,%Inh,EPHA8; 1 µM,13% and 16%
same,%Inh,EPHB1; 1 µM,23% and 15%
same,%Inh,EPHB2,0%
same,%Inh,EPHB3; 1 µM,11% and 0%
same,%Inh,EPHB4; 1 µM,11% and 1%
same,%Inh,EPHB6; 1 µM,13% and 24%
same,%Inh,ERBB2; 1 µM,37% and 0%
same,%Inh,ERBB3; 1 µM,3% and 0%
same,%Inh,ERBB4; 1 µM,47% and 0%
same,%Inh,ERK1; 1 µM,8% and 0%
same,%Inh,ERK2,0%
same,%Inh,ERK3; 1 µM,12% and 17%
same,%Inh,ERK4; 1 µM,3% and 25%
same,%Inh,ERK5,0%
same,%Inh,ERK8; 1 µM,46% and 17%
O=C(NCCNc1ccnc(Nc2ccc(F)cc2)n1)Nc1ccccc1F [GSK1379880],%Inh,EPHA3,0%
same,%Inh,EPHA4,6%
same,%Inh,EPHA5,0%
same,%Inh,EPHA6; [1],0%
same,%Inh,EPHA7,2%
same,%Inh,EPHA8,21%
same,%Inh,EPHB1,38%
same,%Inh,EPHB2,0%
same,%Inh,EPHB3,0%
same,%Inh,EPHB4,0%
same,%Inh,EPHB6,17%
same,%Inh,ERBB2,9%
same,%Inh,ERBB3,0%
same,%Inh,ERBB4,38%
same,%Inh,ERK1,0%
same,%Inh,ERK2,0%
same,%Inh,ERK3,0%
same,%Inh,ERK4,8%
same,%Inh,ERK5,0%
same,%Inh,ERK8,0%
CCc1nc(-c2cccc(C)c2)c(-c2ccnc(NCc3ccccc3)c2)s1,%Inh,EPHA3,0%
same,%Inh,EPHA4,0%
same,%Inh,EPHA5,0%
same,%Inh,EPHA6; [1],17%
same,%Inh,EPHA7,4%
same,%Inh,EPHA8,11%
same,%Inh,EPHB1,15%
same,%Inh,EPHB2,6%
same,%Inh,EPHB3,0%
same,%Inh,EPHB4,3%
same,%Inh,EPHB6,5%
same,%Inh,ERBB2,22%
same,%Inh,ERBB3,2%
same,%Inh,ERBB4,3%
same,%Inh,ERK1,0%
same,%Inh,ERK2,11%
same,%Inh,ERK3,0%
same,%Inh,ERK4,5%
same,%Inh,ERK5,3%
same,%Inh,ERK8,0%
